# From the supplement of paper PMC6555819
# Tested on: VDR:RXRa (NR concentration 270 nM, RXRa partner concentration 90 nM)
# Experiment: PBM binding z-score (relative to random genomic background probes); higher = stronger binding; sequences stand for … in GC…GCGATTGACAGCGTAGAATGAAGG
# Experimental: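 Protein-binding microarray (Agilent 4x180K custom design, double-stranded 60-nt probes: 5' GC cap, 34-nt variable region, 24-nt constant primer region; full probe sequence given). Purified or IVT nuclear receptor:RXRα heterodimers (3:1 NR:RXRα, mostly 270:90 nM) or homodimers were incubated for 1 h in PBS with 2% milk and no ligand, then detected with Alexa488 antibodies. Fluorescence from o1-orientation probes (~5 replicates averaged) was converted to z-scores against 500 random hg19 background probes. Variable regions are seed direct-repeat (DR0–DR5) sites, all their single-nucleotide variants and half-site ablations.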
row,Sequence,PBM binding z-score
1,CCTAGTTGGGCAGGAGGTCACACACCGGATATGA,3.09
2,CCTACTGGGCCATTCAGAGGTCATCGATCATATG,4.05
3,ACTCGGAGGACAGAGGTCAGAGCTACGCCAGTGA,2.99
4,ATATGTAGGTTAGGGTCATTAAGAAAGTAGGGAA,3.86
5,TCGAGTAGGTTACGGGGGCTTTCAGGGATGAAGA,2.02
6,TAGCCTAGGTCATTTGGCCAGTATAGTACGCATC,2.52
7,TAGCCTAGGTCATTCAGGGGCCAGAATAGAAAGC,3.17
8,TAGCCTAGGTCATAGGCCAGTATACCACGCGAAC,1.74
9,TCTGCTAGGTCAGTTGGGCAGCTAACGAGCTGCC,-0.0977
10,CTATGTTGGTTAAGGGGGTCATTCAGTTTGAAAG,6.64
11,CCGAGTAGGTTACGAGGGAGCATTCAGTGCGAAT,1.11
12,CGTCCAAGGTCAAAGGTCAGCGAAGAGATGACGG,6.91
13,CTATGTAGGTTAAGGGGGTCATTCGGTTTGAAAG,7.56
14,CGAGCTAGGTCAAAGGACAGTGAAAGGCGACGTA,0.97
15,AGTCAAAATTCACTAGGTAACGTAAGATTCAGCT,0.0665
16,GGAACGGGGGCAAGTTGATAGCAGAGTTTGATGG,3.44
17,TCATATAGGTAATAGGTGAAAGTCGGTGTGGTAA,0.883
18,CCGATTAGGTTACGAGGGGGCATTCAGTGCGAAT,5.1
19,AGTCAAAGTTCATCTAGGTATCGTAAGATATGCT,5.01
20,CCGAGTAGGTTACGTGGGGGCATTCAGTGCGAAT,5.48

row,Sequence,PBM binding z-score
1,CAATCTAGGTCAAAGGTCAAAGTCGAGCCAACCA,6.74
2,CGAACTAGGTCAAAGGACACTGAAAGGCGACGTA,1.74
3,TGAATGAGGTTAAAGGTCAGGGAACGTGGCGTCG,5.85
4,CCTTACGGGTCTAGGTTATAGCACGGGTGGTACG,-0.339
5,CCGAGTAGGTTACGATGGGGCATTCAGTGCGAAT,0.842
6,CCGAGTAGGTTACCAGGGGGCATTCAGTGCGAAT,4.94
7,TCGAGTACGTTACGGGGGCATTCAGGGATGAAGA,3.76
8,CCTACTGGGGCAAAGGTCATTGATTCCAATGCTC,4.96
9,CCTACTGGGCAAAAAAGGTCATTGATGCCGATAA,4.36
10,TCGAGTAGGCTACGGGGGCATTCAGGGATGAAGA,2.2
11,TCTTGTAGATCAAAGGTCAAGAAAGCCGAAGCCT,4.14
12,CTATGTAGGATAAGGGGGTCATTCAGTTTGAAAG,6.5
13,CTCGAAAGGTCGAGCTCAGGTGAGTATACCAAAC,2.71
14,AGATGTAGGTTAGGGTCATTCAGAAAGTAGGGAA,4.32
15,TCTGCTAGGTCAACGATGGTCAGCGAATCTGCTA,1.66
16,CGAACTAGGTCACAGGACAGTGAAAGGCGACGTA,1.61
17,TGACTGAGGTTAAAGATCAGGGAACGTGGCGTCG,1.69
18,TGAATGAGGTGAAAGATCAGGGAACGTGGCGTCG,0.449
19,GCTTACGGGTCAAAAGTTATAGCATGAATAGAAT,2.93
20,CAAAGTAGGTCACCGGAAGGTCAAAGTCCGCATG,6.18
